The results in this text go back to the OligoGym collection.
Also: reference of the scale not given here.

The target in the first experiment is VWA3A. Briefly: pooled miR-30 sensor sort-seq; sequence = guide strand. The conditions noted are these: shRNA.
Take TGAATGTTCTTCACTGTCCCGT: the sensor-assay potency score (higher = more potent) was -0.182.

TTCTGCATCATTTTTCTTCTGG came in with a sensor-assay potency score (higher = more potent) of 0.433.

With TTTAGGACAAGGCTGCAGCTTG, the sensor-assay potency score (higher = more potent) was -0.774.

TTGGTGTTTGTCTTTGTCCTTG gave a sensor-assay potency score (higher = more potent) of -0.376.

Sequence TAAATTGTTGTGACTCACGGGA had a sensor-assay potency score (higher = more potent) of 0.0538.

Turning to TTCAGCTGGAGGTCGCAGCCGC, the sensor-assay potency score (higher = more potent) is -0.797.

In the case of TAGTGCTCCATCTTTGGGCTGT, the sensor-assay potency score (higher = more potent) was found to be 0.398.

For the sequence TACATCCGCATAGCTCTGCTGA, the sensor-assay potency score (higher = more potent) is -0.863.

On to TCGAGCAGTACAACCACCCTTT, for which the sensor-assay potency score (higher = more potent) turned out to be 0.012.

TTAGCTGAAGTGTCTTTGGTTT registered a sensor-assay potency score (higher = more potent) of -0.499.

The sequence TTTCACATCTCTTTTCTCCCTG gave a sensor-assay potency score (higher = more potent) of 0.76.

TTCACATCTCTTTTCTCCCTGA gave a sensor-assay potency score (higher = more potent) of 0.334.

The next experiment has as its target WBSCR16. The description is as above. The conditions noted are these: shRNA.
Take ATAGACTTCTCCTTTATCCGTC: the sensor-assay potency score (higher = more potent) is 0.592.

In turn, AATCTTTTGGTCCAGCTCCAGG yielded a sensor-assay potency score (higher = more potent) of -1.82.

TTCTGGGTTGAACTCCGTCAAG registered a sensor-assay potency score (higher = more potent) of -1.57.

Sequence TAGACTTCTCCTTTATCCGTCA had a sensor-assay potency score (higher = more potent) of -0.137.

Consider TTTCGTAACATCCGCAGTCTTA, for which the sensor-assay potency score (higher = more potent) is -0.626.

Take TTATCCGTCAGGAACAGACTAT: the sensor-assay potency score (higher = more potent) was -0.761.

As to TTTAACACTGCACAGCCCGTGC, the sensor-assay potency score (higher = more potent) was -0.959.

TTCTTAACTTTTCCAAGCCAGG: the sensor-assay potency score (higher = more potent) was -1.27.

On to TTAGCCTCGATTCTCTTCCTGA, for which the sensor-assay potency score (higher = more potent) was -0.0373.

TTTTGGTCCAGCTCCAGGCGAT: the sensor-assay potency score (higher = more potent) is -1.09.

In turn, TATTGTAGTGACCCAGACCTGT showed a sensor-assay potency score (higher = more potent) of -0.394.

Turning to TCATTTTCGACCACCTTTCTTC, the sensor-assay potency score (higher = more potent) is 0.23.
